# Measurements as given in PMC13494018.
# A number with no mark means an inactive call. How the calls were made is not given here.
# B1: design_609_7ee6ce64-4629-41e8-bcb4-ba0da017284d_1161_dldesign_0_cycle1_af2pred (protein)
# chain: GSEEARKLQEEFGEALRRFTAAGRRLVETGREVGERTGDPEIEERARRVAEEGNRRRLEALDAGDVEAILAVADELERATEELL
# B2: design_609_7ee6ce64-4629-41e8-bcb4-ba0da017284d_1172_dldesign_0_cycle1_af2pred (protein)
# chain: MEEVEAFKKEAQKKLDEAVEYALSISDIEKSKKVADLMSEMGKHYSEAYKAMESGEKLEEAKKNIEKAEEYYKKAKEIAEEDEKKKKE
# B3: design_609_7ee6ce64-4629-41e8-bcb4-ba0da017284d_2006_dldesign_0_cycle1_af2pred (protein)
# chain: EKLLGEGYADIIVDNTKSVIAADPSKAEEYVETNKAKGLARAEKIKDTEAGKVLKEKVEKEAEKLLAEAKKAKAAAEAAA
# B4: design_609_7ee6ce64-4629-41e8-bcb4-ba0da017284d_1936_dldesign_0_cycle1_af2pred (protein)
# chain: SASEKTKEYLKKNDELGKKAAELSLKDEEKGLALAEKDVYIAIKASAILYKKGDEKALEHAKKFKEVAFKMLDE
# B5: design_609_7ee6ce64-4629-41e8-bcb4-ba0da017284d_1351_dldesign_0_cycle1_af2pred (protein)
# chain: AAAAAAEAARAAAAAAAVAAAAEAKTAEVAKADPSAAPYYADAAGIVVDSAAAALAAAPGAEAAAIAARGVRTINRLAESTIEAIKRR
# B6: design_609_7ee6ce64-4629-41e8-bcb4-ba0da017284d_1790_dldesign_0_cycle1_af2pred (protein)
# chain: NEADKEVEELTKKIKELTKKAKEALEKGNIEEAKKYAEEAMKAIKKAREIAPKASKELQKEASKAAAEAYEVYAEVEFKSK
# B7: design_609_7ee6ce64-4629-41e8-bcb4-ba0da017284d_1108_dldesign_0_cycle1_af2pred (protein)
# chain: MQEAIDYVKKKGSELIDKLVDDLAAGEEKDDPKIAKEVLEKLEELEKEAKKLSEEAAEEAKKAIETAKRIASNA
# B8: design_609_7ee6ce64-4629-41e8-bcb4-ba0da017284d_1726_dldesign_0_cycle1_af2pred (protein)
# chain: AAAEEIAKAKAVYDKRKAKAQEYEKKGDYKGAANEYDIAAAQLGMAAAGLSPEAAAVAKALAEEAKKLAEEAEKKLAE
# B9: design_609_7ee6ce64-4629-41e8-bcb4-ba0da017284d_1088_dldesign_0_cycle1_af2pred (protein)
# chain: NKSKEYSDAMKELVRAAKEAAAAADALGAAKGDPALAQAIKAELEKLVFEAADGDIETAKKLAEEAKKLKEAAEKALA
# B10: design_609_7ee6ce64-4629-41e8-bcb4-ba0da017284d_914_dldesign_0_cycle1_af2pred (protein)
# chain: AEAEELVEKAEERYKKLKERAEKAIKEGNKNELLAVSEAAKHAAEQAEKLAPKTGEKGKEVAKKFKELSKKAEETAKK
# B11: design_609_7ee6ce64-4629-41e8-bcb4-ba0da017284d_1016_dldesign_0_cycle1_af2pred (protein)
# chain: AAADAKAKFDVAFLAAELRASARAAAKANPAAAPAVVDAAAERLRAAGAAGTPEAAAYADAAIARERAWAAAAAAA
# B12: design_609_7ee6ce64-4629-41e8-bcb4-ba0da017284d_1000_dldesign_0_cycle1_af2pred (protein)
# chain: GKAIEAQKLVADAFAKYRKGKANPETYEEDKAEARELLREALELDFESAKETAKFLAELAKWQNPEAGKEFAALVEEVIAEVA
# B13: design_609_7ee6ce64-4629-41e8-bcb4-ba0da017284d_985_dldesign_0_cycle1_af2pred (protein)
# chain: SEEVLELGEREAERLKEAGASNRSIGLVLFLAEEAAEGNLEAAEGIFRAARREAEREKEKNPEVGELLEEALERLRKAAE
# B14: design_609_7ee6ce64-4629-41e8-bcb4-ba0da017284d_1721_dldesign_0_cycle1_af2pred (protein)
# chain: SKLEEDKKKAEELKKEAEKLAEEAAKTTPEEAKKLRKELREKAKKVAEEVSPEIAKKVAEIAHEAQQKIAEAMQEIKK
# B15: design_609_7ee6ce64-4629-41e8-bcb4-ba0da017284d_1964_dldesign_0_cycle1_af2pred (protein)
# chain: SKESRLRRAKALAEEAIKLLEEGEYAWAAALLRAAAREAERAGNEEAAKLLREAAELAAKSALEGPKYKEEALRLAKEALEILEKE
# B16: design_609_7ee6ce64-4629-41e8-bcb4-ba0da017284d_1996_dldesign_0_cycle1_af2pred (protein)
# chain: AAAATAHEAIQTSTEAAEKLKKGKTEEDKELGKEIEEKRKELSRRAAEAQKEGPEAAKKAVAELAKFAEEAKKIAEEREKKRK
# B17: design_609_7ee6ce64-4629-41e8-bcb4-ba0da017284d_862_dldesign_0_cycle1_af2pred (protein)
# chain: MEVAKLAHEALEAAAEGEAVAKNDPEKREKLRELARKAREAAKKGDVEEAKKLAKEVKKLAKALEKEKKEKEK
# B18: design_609_7ee6ce64-4629-41e8-bcb4-ba0da017284d_1733_dldesign_0_cycle1_af2pred (protein)
# chain: SEKDKAIMEATFHANGALNLADVGGDKKEIEKEAKLAKEHAEKAAKLSSKEEGAKILEYVEKKVKEVEEKLKKL
# B19: design_609_7ee6ce64-4629-41e8-bcb4-ba0da017284d_1584_dldesign_0_cycle1_af2pred (protein)
# chain: MNVEEAKKEAKEIRDETIAKMKAAKTPEEVAAVAHEGLQKLAEGAYKFKSNKEAEKIYEEARKEVIDAAREIAAALEAAA
# B20: design_609_7ee6ce64-4629-41e8-bcb4-ba0da017284d_900_dldesign_0_cycle1_af2pred (protein)
# chain: GKEMVDKYSKERKKIAEAAKLAKEGKENPETFEKKAEEALKIAEEAAKEGDEGIKFQAENLKAYIEKLRKEK
# B21: design_609_7ee6ce64-4629-41e8-bcb4-ba0da017284d_1185_dldesign_0_cycle1_af2pred (protein)
# chain: KSEESKKEAEAAAKAAGEAMAKATGDKATADALAKAMLDALKAGDEAAAVAKRNEAAAIALAADPALAMDVLAEGKAAIVYAKK
# B22: design_609_7ee6ce64-4629-41e8-bcb4-ba0da017284d_1728_dldesign_0_cycle1_af2pred (protein)
# chain: EAEKQALADAAKAAEKAAKAAKESPEKGAKAAKELAKAYPEVAKAANAAARYIEELGEEGVDAAEEILKHAIKTLKAKAAAL
# B23: design_609_7ee6ce64-4629-41e8-bcb4-ba0da017284d_2027_dldesign_0_cycle1_af2pred (protein)
# chain: MTPEELLAKIKELAKKAKEAKDEKEAKKYLEEAKAAAAELKANGTPETAKQASAAVAEAYENYAEAVFKIK
# B24: design_609_7ee6ce64-4629-41e8-bcb4-ba0da017284d_1105_dldesign_0_cycle1_af2pred (protein)
# chain: DALKEAAEIAAKARELAAELDYLAKKSSPELGKKYAAYAERLRKAVRETRETGVEGAEKTRKELEEVEKEVKEL
# B25: design_609_7ee6ce64-4629-41e8-bcb4-ba0da017284d_1135_dldesign_0_cycle1_af2pred (protein)
# chain: SAALEHLVESLIENSTKAAEEGTPEVAKLLNAAAAAAKAGDLETALKLADQALALSPPNINVTLARSDARNALELAKK
# B26: design_609_7ee6ce64-4629-41e8-bcb4-ba0da017284d_960_dldesign_0_cycle1_af2pred (protein)
# chain: DEEAYKKAKERGKKLEEKAKASNAYSAAAYYEAAYESYLQAAKQVRPELAKELKKAAEEAKAKAEEKYAEVAA
# B27: design_609_7ee6ce64-4629-41e8-bcb4-ba0da017284d_1630_dldesign_0_cycle1_af2pred (protein)
# chain: AAGAAAVAAASKARGEALFELAAKAKFGTEEEAKEAEAKRKALTAAAKAVKAAAGTADAAAVATAARAQAEAIL
# B28: design_609_7ee6ce64-4629-41e8-bcb4-ba0da017284d_1084_dldesign_0_cycle1_af2pred (protein)
# chain: SEKEKEEVLKEAKEVLEKAKKAAEELGDEEAVKRMERRLKRAEEGNLQDAEAALESGKHALENAKKKLKEKEKAA
# B29: design_609_7ee6ce64-4629-41e8-bcb4-ba0da017284d_1405_dldesign_0_cycle1_af2pred (protein)
# chain: DLKKKIEAEAGKSYAEGVAESAAKIIAEIDPEIAPEYAEKVKKELTALAEKLADKSLETVYKEAKAIAKKVIEEAKKKK
# B30: design_609_7ee6ce64-4629-41e8-bcb4-ba0da017284d_962_dldesign_0_cycle1_af2pred (protein)
# chain: AEAEVKAAIEELKAESEKIVEEAKKEMEKHKEDPKKVEEIRKEALKKIRELAKEVAEKTGDWKGASAVVHEAYEKLNEAYKEAIEKAK
# B31: design_609_7ee6ce64-4629-41e8-bcb4-ba0da017284d_1771_dldesign_0_cycle1_af2pred (protein)
# chain: KKEEALNYASEMRAYLIGAAAASKLPQAPQLEAEAREKAEKVGELLSPEVAKKIKELTEQAIAGTPEERKALAREIAELVKKAVEE
# B32: design_609_7ee6ce64-4629-41e8-bcb4-ba0da017284d_1124_dldesign_0_cycle1_af2pred (protein)
# chain: MAEAFEFTAEGLRLLAEEKSPEEAEKYNELAEKFEELAERARTGTPEDAKAAREEGNKLVKENSELVFEAKEYKTEKDYEELK
# B33: design_609_7ee6ce64-4629-41e8-bcb4-ba0da017284d_1780_dldesign_0_cycle1_af2pred (protein)
# chain: MEQAELRREMVRLVREAGRILEEKAPEYPEAKEAIELLRKAVFLAGDKEKAPEALELLKKAAEIAKEIDPEAAELIKEALELAKKWKE
# B34: design_609_7ee6ce64-4629-41e8-bcb4-ba0da017284d_1354_dldesign_0_cycle1_af2pred (protein)
# chain: AVAAAKAAAAKDAEEVNKLKFEAVDGDAETVEAVMKEVKARREEWLAKAKADPAAKAVYEAAAEGMDKTEKALQSVLDALKKN
# B35: design_609_7ee6ce64-4629-41e8-bcb4-ba0da017284d_1401_dldesign_0_cycle1_af2pred (protein)
# chain: ALAALLEGLAKAAVIVARGIRRAARYAGDPRKAGFAFIVAGEQAFLVGRADPNPVAAAVLWLTGVLLIAIGLAIEAS
# B36: design_609_7ee6ce64-4629-41e8-bcb4-ba0da017284d_1448_dldesign_0_cycle1_af2pred (protein)
# chain: AEEEARKERLEAAKKELNELRLKAADSGDAEKALEYAKQAEAVAEKAGIPEDGEKAARVIRSIAEALKKN
# B37: design_609_7ee6ce64-4629-41e8-bcb4-ba0da017284d_1938_dldesign_0_cycle1_af2pred (protein)
# chain: EEELKKLIEEHMEKLAKEAEKADPEVGKEVKEALKKAKKLNVGEAISLFLSTGARAAKEIGKKDPEKGKKVKEIVDKALDEIFSK
# B38: design_609_7ee6ce64-4629-41e8-bcb4-ba0da017284d_1121_dldesign_0_cycle1_af2pred (protein)
# chain: SKEEAIKNIRELRRELREVAEEAMKEVSEEDAKKVRELASKASGKLAEERGLAVSKPELAEEALKNAKEIAEKAIEEVKKIAEKAKK
# Molecular target: VTCN1, Q7Z7D3
# Sequence (Q7Z7D3 whole entry): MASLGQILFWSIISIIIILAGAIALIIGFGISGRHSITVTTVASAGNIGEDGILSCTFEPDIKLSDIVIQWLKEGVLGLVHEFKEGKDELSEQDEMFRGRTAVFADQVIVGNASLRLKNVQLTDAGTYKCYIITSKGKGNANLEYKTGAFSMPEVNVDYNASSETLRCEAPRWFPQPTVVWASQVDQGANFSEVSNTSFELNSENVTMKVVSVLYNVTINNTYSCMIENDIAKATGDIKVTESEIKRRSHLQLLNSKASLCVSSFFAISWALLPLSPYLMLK
row,Binder,binding in a display sort
1,B1,not found
2,B2,not found
3,B3,not found
4,B4,not found
5,B5,not found
6,B6,not found
7,B7,not found
8,B8,not found
9,B9,not found
10,B10,not found
11,B11,not found
12,B12,not found
13,B13,not found
14,B14,not found
15,B15,not found
16,B16,not found
17,B17,not found
18,B18,not found
19,B19,not found

row,Binder,binding in a display sort
1,B20,not found
2,B21,not found
3,B22,not found
4,B23,not found
5,B24,not found
6,B25,not found
7,B26,not found
8,B27,not found
9,B28,not found
10,B29,not found
11,B30,not found
12,B31,not found
13,B32,not found
14,B33,not found
15,B34,not found
16,B35,not found
17,B36,not found
18,B37,not found
19,B38,not found
